Assay outcomes as filed in PubChem.
An excerpt weighted towards active compounds, which were near 8.8% of everything screened.
HT1080-NT tox – qHTS for induction of synthetic lethality in tumor cells producing 2HG: qHTS for the HT-1080-NT fibrosarcoma cell line; HT-1080-NT fibrosarcoma viability, CellTiter-Glo ATP luminescence, 48 h; Potency, µM (top dose mostly 46.1 µM), inactives show top-dose activity, negative = less viability, usual class: cytotoxic; hit rate 1.6% among 360,000;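 further: NT is the 2HG producing partner of a matched IDH1 knockdown line; potency means the concentration at half of the fitted maximal effect; 0% = DMSO-treated cells and -100% = media-only wells without cells; nearly all actives have a fitted effect of over 55% in size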
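Read-out is CellTiter-Glo luminescence after 10 minutes at room temperature, following 48 hours' compound treatment of HT-1080-NT cells (750 cells/well, RPMI, 5% FBS, 37 degrees C).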
KB-V1 MDR tox – qHTS assay for MDR1-selective chemotherapeutics: Primary screen using the drug-selected MDR subline cells KB-V1 | hit rate 3.4% among 400,000 | KB-V1 MDR cells viability, CellTiter-Glo, 72 h | AID 1347076, 2019 | Potency, µM (titrated, usually from 46.1 µM), usual class: cytotoxic; further: potency means the concentration at half of the fitted maximal effect; nearly all actives have a fitted effect of over 60% in size
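Luminescent ATP read-out (CellTiter-Glo, 10 min) measures survival of drug-selected KB-V1 MDR cells after 72 h, 37 degrees C compound exposure. Medium: phenol-red-free DMEM, 10% FBS. Values from fitted concentration-response curves.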
IL1B secr inh – qHTS for Inhibitors of Inflammasome Signaling: IL-1-beta AlphaLISA Primary Screen; activity change, % at 57.5 µM; THP-1 LPS/ATP IL-1B secretion, AlphaLISA, 16 h; hits give low values; hit rate 4.7% among 360,000; in the data active means activity change below about -50%; inconclusive means mostly about -30% to -49%
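THP-1 cells pretreated 1 hr with compounds (up to 57.5 uM final), then stimulated with LPS (250 ng/mL final) plus ATP (1.25 mM final); secreted IL-1B measured by AlphaLISA after 16 hr, decreased signal indicating inhibition.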
KB-3-1 cytotox – qHTS assay for MDR1-selective chemotherapeutics: Primary screen using the parental adenocarcinoma cell KB-3-1 | KB-3-1 viability, CellTiter-Glo ATP luminescence, 72 h | Potency, µM (titrated, usually from 46.1 µM), most hits filed as cytotoxic | hit rate 1.4% among 400,000 | AID 1347075, 2019; further: potency means the concentration at half of the fitted maximal effect; nearly all actives have a fitted effect of over 60% in size
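72 h, 37 °C compound treatment of KB-3-1 parental cells; CellTiter-Glo added, 10 min, luminescence read. Data corrected against DMSO-only plates and normalized before curve fitting.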
HT1080 IDH1KD tx – qHTS for induction of synthetic lethality in tumor cells producing 2HG: qHTS for the HT-1080-IDH1KD cell line | Potency, µM (titrated, usually from 46.1 µM), for inactives: at the highest dose activity, negative = toxicity, hits mostly cytotoxic | HT-1080 IDH1 knockdown viability, ATP luminescence, 48 h | hit rate 2% among 360,000;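 further: potency means the concentration at half of the fitted maximal effect; 0% = DMSO wells and -100% = cell-free medium wells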
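CellTiter-Glo luminescence after 48 h compound exposure at 37 degrees C of IDH1-knockdown HT-1080 cells in 5% FBS RPMI. %Activity scaled between DMSO wells and cell-free media wells, with curves fitted and assigned curve classes.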
Numbers without * were called inactive; i = inactive; ? = inconclusive; · = not tested or not shown. Unless noted, the call rests on the fitted dose curve; in most records, active means well fitted curve in the direction sought with a large enough effect; inconclusive means small, poorly fitted or top-dose-only effect, or another doubt; inactive means no such curve, though single readings can be large; an effect the other way counts as inactive or inconclusive. Unless noted, on the % scale 0 is the no-effect control and ±100 the full control effect.

SMILES | HT1080-NT tox | KB-V1 MDR tox | IL1B secr inh | KB-3-1 cytotox | HT1080 IDH1KD tx
N=c1c2c(ncn1CCN1CCOCC1)Oc1ccc3ccccc3c1C2c1ccccc1 (stereo not drawn) | -1% | i | ? | i | -7%
Cc1ccc(OCCC(=O)NNC(=O)c2nn(C)c(=O)c3ccccc23)cc1 | 5% | ? | -10 | ? | 16%
Cc1cccc(Oc2nccc(C(F)(F)F)c2C(=O)Nc2ccc(F)cc2F)c1 | ? | i | 0 | i | -29%
Cc1cc(C(=O)N2CCN(c3ncccn3)CC2)sc1-c1ccccc1 | 20% | 21µM* | 0 | i | 0%
Oc1ccc(C[C@H]2CNC(=S)N2C[C@H]2CCCN2C[C@H](Cc2ccccc2)N2C[C@H](Cc3ccc(O)cc3)N(CCc3ccccc3)C2=S)cc1 | 15µM* | i | ? | ? | 18µM*
Cc1ccccc1C(=O)Nc1cccc(NC(=O)c2ccc(F)cc2)c1 | 1% | i | -50* | i | -18%
COc1ccc(CNC(=O)C(C)N2CCN(S(=O)(=O)c3ccccc3F)CC2)cc1 (stereo not drawn) | 0% | 23µM* | 10 | i | 9%
Cc1ccnc2ccc(Br)cc12 | · | i | · | i | ·
Cc1ccc2nsnc2c1NC(=O)Cc1ccc(Cl)cc1 | 8% | i | 8 | i | 8%
c1ccc(CC[n+]2ccncc2)cc1 | · | i | · | i | ·
Cc1nn(-c2ccccc2)c(C)c1NC(=O)COc1ccc2ccccc2c1 | -25% | 15µM* | -5 | ? | ?
COc1ccc2cc3cc(C(=O)NCc4ccc(C)cc4)oc3nc2c1 | · | i | · | i | ·
CCc1nc(SCC(=O)N2CCc3ccccc32)c2oc3ccccc3c2n1 | -1% | i | 6 | i | 1%
Cc1ccc(-c2nn(-c3ccccc3)cc2C=O)o1 | ? | i | -16 | ? | 18µM*
COc1ccc(S(=O)(=O)c2c(Nc3c(C)cccc3C)sc(C(=O)c3ccc(F)cc3)c2N)cc1 | · | ? | · | 5.8µM* | ·
CN1CCN(C(=O)c2ccc(Cl)cc2)CC1 | 12% | i | 7 | i | 23%
Cc1cccnc1C(NC(=O)C1CCN(CCCOc2ccc(F)cc2)CC1)c1ccccc1 (stereo not drawn) | ? | i | ? | i | ?
Fc1ccc2c(c1)C(c1ccc(N3CCOCC3)cc1)=NNC(c1cccs1)=N2 | -21% | 10µM* | -51* | ? | -29%
O=[N+]([O-])c1ccc(Cl)c(S(=O)(=O)Nc2cccc(-c3ccc(N4CCCC4)nn3)c2)c1 | -10% | i | ? | i | -10%
COc1cc(C(=O)NCCOc2cc(C)ccc2C(C)C)cc(OC)c1OC | ? | 16µM* | -63* | ? | ?
COc1cnc(-c2ccccn2)nc1Oc1cccc(Cl)c1 | -2% | 6.5µM* | 5 | i | 2%
O=C(Nc1cc(Cl)ccc1O)c1snnc1-c1ccccc1 | -3% | 8.2µM* | -90* | 18µM* | ?
CCCCCCCCN1C(=O)[C@H](CC(=O)NCCCOCCCC)C[C@@]2(C(=O)OC)CC(C)(C)CC=C12 | -3% | 23µM* | -11 | 18µM* | ?
CNC(=O)c1ccsc1NC(=O)c1ccc2c(c1)CCCC2 | -18% | ? | -55* | i | -9%
COc1cccc(CNc2nc3cc(-c4ccc(C(=O)N5CCN(C)CC5)cc4)sc3c(=O)n2C)c1 | 23µM* | i | -20 | i | 15µM*
SMILES | HT1080-NT tox | KB-V1 MDR tox | IL1B secr inh | KB-3-1 cytotox | HT1080 IDH1KD tx
COc1cccc(-c2cc3nc(NCCCN(C)C)n(C)c(=O)c3s2)c1 | ? | i | -63* | i | ?
Cc1ccc(S(=O)(=O)N(C)c2ccc(C(=O)N(C)Cc3nc4ccccc4c(=O)[nH]3)cc2)cc1 | -6% | i | 22 | i | -10%
CCc1ccc(CN2C(=O)c3ccccc3C2C(=O)NC(C)CC)cc1 (stereo not drawn) | 0% | i | 12 | i | 11%
CCOC(=O)c1ccccc1NC(=O)c1c(F)c(F)c(F)c(F)c1F | 4% | i | -69* | i | 6%
COc1ccc(CC(=O)OCC(=O)N2N=C(c3ccccc3)CC2c2ccc(OC)cc2)cc1 (stereo not drawn) | 2% | 21µM* | -2 | i | 0%
CC(C)[C@H](NS(=O)(=O)c1ccccc1)C(=O)OCC(=O)N1N=C(c2ccc(Cl)cc2)CC1c1ccco1 (stereo partly drawn) | ? | ? | -72* | i | ?
CC(=O)N1N=C(c2cccc([N+](=O)[O-])c2)OC1(C)CC(=O)Nc1ccccc1 (stereo not drawn) | -3% | 21µM* | 0 | i | 16%
O=C1CCCN1CCCN1CC(C(=O)N(CCO)Cc2ccccc2)CCC1=O (stereo not drawn) | -14% | · | 8 | · | 6%
O=C(O)C(Cc1cccs1)c1cccs1 (stereo not drawn) | -8% | i | 18 | i | -2%
CCOC(=O)c1ccc(NC(=O)CC2Nc3ccccc3NC2=O)cc1 (stereo not drawn) | · | i | · | i | ·
COc1ccc(/C=C\C(=O)c2c(O)ccc3c(C)cc(=O)oc23)cc1OC | ? | 21µM* | -70* | 16µM* | ?
CC(=NO)C1(C)CC=CCC1CO (stereo not drawn) | -1% | i | 1 | i | -7%
CCc1cc(=O)oc2cc3occ(-c4ccc(OC)c(F)c4)c3cc12 | 5.2µM* | 1.6µM* | 42 | 18µM* | 5.2µM*
C=CCC[C@@H](Cc1ccc(F)cc1)C(=O)OC[C@@H](Cc1ccccc1)NC(=O)[C@@H](CC=C)CC(=O)N[C@@H](CO)Cc1ccccc1 | -4% | i | -17 | i | -16%
CCCCn1c(N)c(N(CC(C)C)C(=O)CCCSc2nncs2)c(=O)[nH]c1=O | 15% | i | 7 | i | 19%
c1csc(-c2nc3ccccn3c2NC2CCCCC2)c1 | -3% | ? | -86* | i | ?
Cc1cccc(COCC(Cc2ccccc2)N2CCN(C(=O)c3cccc(C)c3)CCC2=O)c1 (stereo not drawn) | -6% | i | -27 | i | -8%
N#C/C(=C/c1cccc(O)c1)C(=O)NCc1ccc(Cl)cc1 | ? | i | -103* | i | ?
NC(CSCc1ccccc1Cl)C(=O)O (stereo not drawn) | 9% | i | 12 | i | 7%
CC(CCc1ccccc1)NC(=O)C1CCN(S(=O)(=O)c2ccc(F)cc2)CC1 (stereo not drawn) | 6% | i | -63* | i | -12%
